Results filed as inconclusive are left out. Values without a mark were called inactive. Active and inactive are the calls of the source. Calls follow the shape of the dose curve; as a rule, active = well fitted cell-killing curve with a large enough effect in the repeat runs; inconclusive = weak or mixed curves, or effect the other way; inactive = flat fitted curve, though single readings scatter.
% is scaled to controls: 0 for no effect and ±100 for the full control effect; potency is read from the fitted curve at half-maximal effect.

This test in a line: qHTS RealTime-Glo MT Cell Viability Assay in HEK293 cells - 0 hour (AID 1224880). Also: nearly all actives have a fitted effect of over 45% in size. As to activity change, negative = cytotoxicity: top concentration of the series differs between compounds. The following applies: RealTime-Glo luminescence; series mostly up to 76.8 µM; activity change, negative = cytotoxicity: at the top concentration. Put shortly:
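600 HEK293 cells per well, dispensed already mixed with RealTime-Glo MT reagents. Compound dosing came 5 h later. The same wells were read for luminescence at 0, 8, 16, 24, 32 and 40 h of exposure at 37 C.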
In the case of `Nc1ccccc1O`, the “activity change, negative = cytotoxicity” value is 0.658%.

`Cc1oc(-c2ccccc2)nc1CCC(=O)c1ccc(CC2SC(=O)NC2=O)cc1` (stereo unspecified): the “activity change, negative = cytotoxicity” value is -17.3% [at 35.3 µM].

On to `CS(=O)(=O)CCNCc1ccc(-c2ccc3ncnc(Nc4ccc(OCc5cccc(F)c5)c(Cl)c4)c3c2)o1`, for which the Potency was 0.674 µM (active).

In the case of `O=C(O)c1c(Cl)cccc1Cl`, the “activity change, negative = cytotoxicity” value was -0.783%.

In the case of `CCC1OCC(COc2ccc(Oc3ccccc3)cc2)O1` (stereo unspecified), the “activity change, negative = cytotoxicity” value is -1.83%.

`CCN(Cc1cccnc1)C(=O)c1cccc(Cl)c1[C@]1(C)C(=O)N(Cc2ccc(OC)cc2OC)c2ccc(Cl)cc21`: the “activity change, negative = cytotoxicity” value was -0.722%.

Turning to `Cn1cc(C(=O)[C@@H]2CCc3nc[nH]c3C2)c2ccccc21`, the “activity change, negative = cytotoxicity” value was 16.1% [at 35.3 µM].

For `C[C@H]1[C@H]2CC[C@H]3[C@@H]4CC=C5C[C@@H](N(C)C)CC[C@]5(C)[C@H]4CC[C@]23CN1C`, the “activity change, negative = cytotoxicity” value is 14.7% [at 35.3 µM].

In the case of `Cc1ccc(O)c2ncccc12`, the “activity change, negative = cytotoxicity” value is 0.713% [at 35.3 µM].

In the case of `COCCCC/C(=N\OCCN)c1ccc(C(F)(F)F)cc1`, the “activity change, negative = cytotoxicity” value was 24.8% [at 35.3 µM].

Turning to `CCCCCCCCCCCCCCCCCC[N+](C)(C)Cc1ccccc1`, the “activity change, negative = cytotoxicity” value was 22.9%.

For the compound `CCN(C(=O)c1cc(C)cc(OC[C@H](C)Nc2ccncc2)c1)C(C)C`, the “activity change, negative = cytotoxicity” value is 11.3% [at 35.3 µM].

`O=[N+]([O-])c1cc([N+](=O)[O-])c2ccc(S(=O)(=O)O)cc2c1O`: the “activity change, negative = cytotoxicity” value is -26.1%.

For the compound `Cc1cccc(CN2CCN(C(c3ccccc3)c3ccc(Cl)cc3)CC2)c1` (stereo unspecified), the “activity change, negative = cytotoxicity” value is 8.08% [at 35.3 µM].

`CCCCN1C(=O)[C@@H]([C@H](O)C2CCCCC2)NC(=O)C12CCN(Cc1ccc(Oc3ccc(C(=O)O)cc3)cc1)CC2`: the “activity change, negative = cytotoxicity” value was -11.4%.

On to `Cc1onc(-c2ccccc2Cl)c1C(=O)N[C@@H]1C(=O)N2[C@@H]1SC(C)(C)[C@@H]2C(=O)O`, for which the “activity change, negative = cytotoxicity” value was -0.0284% [at 35.3 µM].

With `O=C1CCCCCN1SSN1CCCCCC1=O`, the “activity change, negative = cytotoxicity” value is -7.87%.

Take `CCCCCOc1ccccc1/C(=C\SC)n1ccnc1`: the “activity change, negative = cytotoxicity” value is -16.3% [at 35.3 µM].

As for `Cc1[nH]nc2c1N=C(c1ccccc1Cl)c1cc([N+](=O)[O-])ccc1N2`, the “activity change, negative = cytotoxicity” value was -11.2%.

`c1cc(C(c2ccc(OCC3CO3)cc2)c2ccc(OCC3CO3)cc2)ccc1OCC1CO1` (stereo unspecified): the “activity change, negative = cytotoxicity” value was -13.5%.

Consider `CCCCCCCCOC(=O)c1ccc(O)cc1`, for which the Potency result is “inactive”.

`CO[Si](CCCNc1ccccc1)(OC)OC`: the “activity change, negative = cytotoxicity” value was 2.09%.

`CCCCCCCCS(=O)C(C)Cc1ccc2c(c1)OCO2` (stereo unspecified): the “activity change, negative = cytotoxicity” value is 9.51%.

As to `CCOC(=O)/C=C(C)/C=C/C=C(C)/C=C/c1c(C)cc(OC)c(C)c1C`, the “activity change, negative = cytotoxicity” value was 0.26% [at 35.3 µM].

As for `Cc1nc(-c2ccc3c(c2)CCN(CCC2CCC(NC(=O)/C=C/c4ccc(F)cc4)CC2)CC3)no1` (stereo unspecified), the “activity change, negative = cytotoxicity” value is 1.42% [at 35.3 µM].

Regarding `CN1CCN(CCC(=O)N2c3ccccc3Sc3ccc(C(F)(F)F)cc32)CC1`, the “activity change, negative = cytotoxicity” value is 24.2% [at 35.3 µM].

In the case of `Cc1cc(O)c(C(C)(C)C)cc1C(C)(C)C`, the “activity change, negative = cytotoxicity” value is 2.97%.

As for `O=C(N/N=C/c1ccccc1O)c1ccncc1`, the “activity change, negative = cytotoxicity” value is -3.46% [at 35.3 µM].

For `CCN(C(=O)N(CC)c1ccccc1)c1ccccc1`, the “activity change, negative = cytotoxicity” value was -20.6%.

For the compound `CC[C@@]1(O)C(=O)OCc2c1cc1n(c2=O)Cc2cc3c(CN(C)C)c(O)ccc3nc2-1`, the “activity change, negative = cytotoxicity” value was -3.1% [at 35.3 µM].

As for `O=C1c2ccccc2Cc2ccccc21`, the “activity change, negative = cytotoxicity” value was 6.31%.

Values taken from PubChem BioAssay (Tox21).
